Measurements: PubChem BioAssay AID434962 (The Scripps Research Institute Molecular Screening Center, 2010)
Out of some 320,000 compounds screened, about 1,300 (0.41%) were called active.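 Rule for the calls: active = percent inhibition above the average of all tested compounds plus 3 SD, set per screening campaign (cut at about 16% in these data); inactive = the rest.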 Many of the other results were omitted from the sample, so actives are more common in it than they were.

target: Insulin-degrading enzyme (Homo sapiens) (UniProt P14735); assay: human IDE inhibitors in live cells, primary screen, fluorescence polarization, HEK cells, FAbetaB substrate (AID 434962); conditions: FAbetaB cleavage, at 5.59 µM, stronger effect = higher value;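 note: IDE supplied by intact live HEK cells; FP after avidin binding of uncleaved biotin substrate so inhibition keeps polarization high; 0% = DMSO wells and 100% = 60 µM reference IDE inhibitor Ii1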
Sequence (P14735 whole entry, looked up): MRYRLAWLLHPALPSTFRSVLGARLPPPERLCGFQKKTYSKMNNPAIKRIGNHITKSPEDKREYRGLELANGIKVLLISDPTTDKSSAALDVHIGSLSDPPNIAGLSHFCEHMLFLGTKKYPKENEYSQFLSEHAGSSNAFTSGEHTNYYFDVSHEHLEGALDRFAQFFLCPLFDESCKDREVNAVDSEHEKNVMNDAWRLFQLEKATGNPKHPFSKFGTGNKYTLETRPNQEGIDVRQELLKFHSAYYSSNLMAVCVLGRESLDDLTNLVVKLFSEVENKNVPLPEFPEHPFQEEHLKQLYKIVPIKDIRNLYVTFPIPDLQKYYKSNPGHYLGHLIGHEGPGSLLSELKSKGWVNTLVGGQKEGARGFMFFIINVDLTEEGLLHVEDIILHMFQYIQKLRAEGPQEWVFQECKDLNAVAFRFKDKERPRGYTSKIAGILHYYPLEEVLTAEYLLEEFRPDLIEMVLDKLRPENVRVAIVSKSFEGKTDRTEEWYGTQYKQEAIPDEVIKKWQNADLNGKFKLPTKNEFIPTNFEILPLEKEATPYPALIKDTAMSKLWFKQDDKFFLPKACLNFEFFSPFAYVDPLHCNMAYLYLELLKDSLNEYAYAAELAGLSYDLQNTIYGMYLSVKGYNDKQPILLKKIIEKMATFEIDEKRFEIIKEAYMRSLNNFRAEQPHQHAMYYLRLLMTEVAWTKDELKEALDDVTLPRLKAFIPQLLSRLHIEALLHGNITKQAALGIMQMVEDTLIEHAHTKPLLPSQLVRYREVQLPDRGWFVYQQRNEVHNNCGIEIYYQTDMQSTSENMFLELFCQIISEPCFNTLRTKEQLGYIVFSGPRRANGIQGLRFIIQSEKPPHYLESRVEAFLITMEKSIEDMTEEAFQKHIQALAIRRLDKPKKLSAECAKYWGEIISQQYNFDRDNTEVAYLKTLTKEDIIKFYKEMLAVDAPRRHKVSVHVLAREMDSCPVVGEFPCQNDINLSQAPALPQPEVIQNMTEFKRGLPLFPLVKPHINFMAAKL

SMILES | inhibition
CCOc1cc(/C=C(\C#N)c2nc(-c3cccs3)c(NC(C)=O)s2)ccc1O | 11% (inactive)
CC1CCCC(NC(=O)COC(=O)[C@@H]2CC(O)CN2S(=O)(=O)c2ccc3c(c2)OCCO3)C1C (stereo not given in full) | 2.16% (inactive)
O=C(CNC(=O)c1ccco1)NNC(=O)c1ccc(Br)cc1 | 2.95% (inactive)
COC(=O)Nc1ccc(S(=O)(=O)Nc2cc(OC)nc(OC)n2)cc1 | 0.87% (inactive)
CCOc1cc(/C=C2/C(=N)N3OC(C)=CC3=NC2=O)ccc1OC | 0.06% (inactive)
CCc1ccccc1N(CC(=O)N1CCN(c2ccccc2F)CC1)S(C)(=O)=O | -4% (inactive)
Cc1nc2ccccc2c(=O)n1NC(=O)c1ccccc1 | 7.25% (inactive)
COc1ccc(NC(=O)CSc2nnc(C3CC3)n2C)cc1S(=O)(=O)N1CCCCC1 | 0.43% (inactive)
O=C(O)c1cc(S(=O)(=O)NC2CCCc3ccccc32)ccc1O (stereo not given) | -0.45% (inactive)
Fc1ccc2[nH]c3c(N4CCSCC4)ncnc3c2c1 | 17.6% (active)
CC1C=CCC2C(=O)N(c3cccc(C(=O)N4CCCCCC4)c3)C(=O)C12 (stereo not given) | -1.29% (inactive)
CCOc1cc2c(Cl)ncnc2c(OCC)c1OCC | 17.1% (active)
CCN1CCCC1CNC(=O)c1cc2cc(OC)c(OC)cc2[nH]1 (stereo not given) | 1.37% (inactive)
NS(=O)(=O)c1cccc(NC(=O)CC23CC4CC(CC(Br)(C4)C2)C3)c1 | 2% (inactive)
CC(C)NC(=O)CSc1nnc(COc2ccccc2Cl)o1 | -2.04% (inactive)
CCCCN(C(=O)CSCC(=O)Nc1ccc(OC)cc1)c1c(N)n(CCC)c(=O)[nH]c1=O | -1.31% (inactive)
CC(=O)N1CCSc2ccc(S(=O)(=O)N3CCC(C)CC3)cc21 | 2.25% (inactive)
Cc1ccc(CC(=O)Nc2ccc(S(=O)(=O)N3CCOCC3)cc2)cc1C | 3.81% (inactive)
CCN(CC)C(=O)C(=O)Nc1cccc(Br)c1 | 1.91% (inactive)
COc1ccc(C(=O)Nc2nc(-c3ccc(S(=O)(=O)N4CCOCC4)cc3)cs2)cc1 | 24.5% (active)
COc1c(Br)cc2c(C)c(C(=O)N3CCOCC3)oc2c1Br | 3.66% (inactive)
Cc1cc(C)c(/C=C2\C(=O)Nc3ccccc32)[nH]1 | 66.2% (active)
O=Cc1c(Nc2ccccc2Cl)nc2ccccn2c1=O | -3.69% (inactive)
COc1cc(/C=C(\C#N)c2nc3c(s2)CC(C)CC3)ccc1O (stereo not given) | 89.3% (active)
CCOc1ccccc1Nc1nnc(SCC(=O)Nc2cc(C)on2)s1 | 3.25% (inactive)
